# PubChem BioAssay
# A number with no mark means an inactive call. For some of these results: Measured potencies and affinities stand elsewhere. The source made the active and inactive calls. Unless noted, no rule for the calls is given here.
# Legend:
# [1] = antimalarial activity against Dd2 strain (AID 2302;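 active = growth inhibition above 50% at the single 2 µM test dose, taken to imply half-maximal potency below 2 µM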;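 also: 0% = DMSO untreated growth and 100% = chloroquine plus artemisinin killed control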); details: P. falciparum Dd2 in RBCs, LDH growth readout, 72 h; at 2 µM; hits give high values
# [2] = HepG2 cytotoxicity, primary screen, cytotoxicity control for P. falciparum antimalarial project, cell-based, ATP luminescence (AID 2303;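 active = inhibition above 50%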;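 also: 0% = DMSO wells and 100% = digitonin-killed cells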); details: HepG2 viability, 24-48 h, at 10 µM, hits give high values
# [3] = biological target: L-lactate dehydrogenase (Plasmodium falciparum (isolate CDC / Honduras)) (UniProt Q27743); experiment: PfLDH activity inhibition – cell lysate, 3D7 strain, counter-screen for P. falciparum growth inhibition project (AID 2304);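 also: 0% = vehicle and 100% = reference inhibitor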; details: P. falciparum 3D7 crude extract, LDH APAD/NBT absorbance; at 2 µM; hits give high values
# [4] = inhibition of 3D7 malaria parasite growth – strain 3D7 (AID 2306);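 also: 0% = DMSO wells and 100% = chloroquine plus artemisinin control wells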; details: P. falciparum 3D7 erythrocytic growth, LDH absorbance, 72 h; at 2 µM; hits give high values
# [5] = biological target: Calcium-dependent protein kinase 1 (Plasmodium falciparum (isolate 3D7)) (UniProt P62344); experiment: PfCDPK1 kinase inhibitors, biochemical, TCAMS library (AID 1159585; cut-off not given, nearly all actives have IC50 up to about 0.98 µM;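 also: inhibitors leave more ATP so luminescence rises with inhibition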); details: recombinant PfCDPK1, Kinase-Glo ATP depletion luminescence
# [6] = biological target: Plasmodium falciparum protein kinase 6 (PK6, PF3D7_1337100) (UniProt Q8IDW1); experiment: PfPK6 kinase inhibitors, biochemical, TCAMS library (AID 1159586); details: recombinant PfPK6, Kinase-Glo ATP depletion luminescence
# [7] = biological target: Protein kinase 7 (PK7), Plasmodium falciparum 3D7 (PF3D7_0213400) (UniProt Q7YTF7); experiment: inhibition of Plasmodium PK7 catalytic activity – biochemical, TCAMS antimalarial set, Kinase-Glo luminescence (AID 1159587); details: recombinant PfPK7, Kinase-Glo ATP depletion luminescence
# [8] = biological target: Calcium-dependent protein kinase 4 (Plasmodium falciparum (isolate 3D7)) (UniProt Q8IBS5); experiment: PfCDPK4 kinase inhibitors, biochemical, TCAMS library (AID 1159588; cut-off not given, nearly all actives have IC50 up to about 0.91 µM); details: recombinant PfCDPK4, Kinase-Glo ATP depletion luminescence
# Sequence of Calcium-dependent protein kinase 4 (Plasmodium falciparum (isolate 3D7)) (Q8IBS5 whole entry, looked up): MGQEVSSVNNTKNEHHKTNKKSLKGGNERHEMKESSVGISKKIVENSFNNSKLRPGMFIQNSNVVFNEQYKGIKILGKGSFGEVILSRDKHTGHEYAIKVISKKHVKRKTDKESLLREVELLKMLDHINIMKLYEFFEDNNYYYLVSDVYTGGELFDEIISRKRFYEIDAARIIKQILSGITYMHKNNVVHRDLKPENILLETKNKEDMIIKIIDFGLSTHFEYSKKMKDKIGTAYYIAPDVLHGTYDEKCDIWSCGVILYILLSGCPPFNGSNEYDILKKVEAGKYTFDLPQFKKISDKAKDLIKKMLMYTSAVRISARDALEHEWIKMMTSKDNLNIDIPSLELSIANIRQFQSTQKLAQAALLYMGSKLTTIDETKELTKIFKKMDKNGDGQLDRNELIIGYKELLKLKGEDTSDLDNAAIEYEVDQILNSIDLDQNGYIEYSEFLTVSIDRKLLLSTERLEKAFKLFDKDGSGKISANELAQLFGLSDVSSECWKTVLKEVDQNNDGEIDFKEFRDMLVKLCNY
# Sequence of Plasmodium falciparum protein kinase 6 (PK6, PF3D7_1337100) (Q8IDW1 1-305): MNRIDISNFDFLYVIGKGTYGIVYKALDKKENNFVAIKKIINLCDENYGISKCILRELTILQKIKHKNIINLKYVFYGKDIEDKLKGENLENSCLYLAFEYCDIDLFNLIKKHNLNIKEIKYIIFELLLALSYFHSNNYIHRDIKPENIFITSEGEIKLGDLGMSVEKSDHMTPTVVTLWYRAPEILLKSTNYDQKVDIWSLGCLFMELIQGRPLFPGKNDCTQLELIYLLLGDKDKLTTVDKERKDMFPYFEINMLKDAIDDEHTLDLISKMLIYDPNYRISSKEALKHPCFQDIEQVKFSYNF
# Sequence of Calcium-dependent protein kinase 1 (Plasmodium falciparum (isolate 3D7)) (P62344 whole entry, looked up): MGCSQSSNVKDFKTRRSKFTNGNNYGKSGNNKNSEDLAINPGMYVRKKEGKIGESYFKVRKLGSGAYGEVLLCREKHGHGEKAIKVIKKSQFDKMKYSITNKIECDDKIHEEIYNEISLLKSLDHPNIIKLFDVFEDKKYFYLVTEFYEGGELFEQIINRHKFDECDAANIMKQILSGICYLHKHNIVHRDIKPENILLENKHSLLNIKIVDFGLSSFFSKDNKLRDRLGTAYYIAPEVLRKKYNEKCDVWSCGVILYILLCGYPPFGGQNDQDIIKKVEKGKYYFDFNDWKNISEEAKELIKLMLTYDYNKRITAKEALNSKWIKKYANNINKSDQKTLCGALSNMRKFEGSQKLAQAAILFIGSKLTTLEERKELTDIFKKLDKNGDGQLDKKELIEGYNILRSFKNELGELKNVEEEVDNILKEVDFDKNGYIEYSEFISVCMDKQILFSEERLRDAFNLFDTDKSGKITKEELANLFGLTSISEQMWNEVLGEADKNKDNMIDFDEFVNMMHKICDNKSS
# Sequence of L-lactate dehydrogenase (Plasmodium falciparum (isolate CDC / Honduras)) (Q27743 whole entry, looked up): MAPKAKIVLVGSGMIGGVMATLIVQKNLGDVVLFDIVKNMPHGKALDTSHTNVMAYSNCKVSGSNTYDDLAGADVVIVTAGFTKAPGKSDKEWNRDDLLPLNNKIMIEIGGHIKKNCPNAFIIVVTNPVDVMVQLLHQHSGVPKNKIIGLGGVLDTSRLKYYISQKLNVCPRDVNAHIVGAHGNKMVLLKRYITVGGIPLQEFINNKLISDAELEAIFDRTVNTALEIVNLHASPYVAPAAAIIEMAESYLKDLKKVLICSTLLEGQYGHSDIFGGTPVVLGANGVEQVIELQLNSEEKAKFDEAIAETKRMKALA
# Sequence of Protein kinase 7 (PK7), Plasmodium falciparum 3D7 (PF3D7_0213400) (Q7YTF7 1-343): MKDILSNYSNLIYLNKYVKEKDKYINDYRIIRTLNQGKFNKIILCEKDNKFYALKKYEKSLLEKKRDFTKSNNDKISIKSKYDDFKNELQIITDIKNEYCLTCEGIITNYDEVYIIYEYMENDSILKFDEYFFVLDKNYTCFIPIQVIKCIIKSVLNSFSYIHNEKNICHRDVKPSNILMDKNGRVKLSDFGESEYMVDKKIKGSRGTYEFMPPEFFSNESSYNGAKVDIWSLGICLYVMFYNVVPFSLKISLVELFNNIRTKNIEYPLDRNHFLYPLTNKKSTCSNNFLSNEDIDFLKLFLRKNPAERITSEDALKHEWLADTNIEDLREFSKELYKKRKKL
SMILES,growth inhibition [1],inhibition [2],inhibition [3],growth inhibition [4],outcome [5],outcome [6],outcome [7],outcome [8]
COc1ccc(-c2nc(NC(=O)Cc3coc4cc(OC)ccc34)sc2C)cc1,77% (active),9%,-2%,100% (active),inactive,inactive,inactive,inactive
C=CCn1c(Cc2ccccc2)nnc1Sc1ccc(C#N)c([N+](=O)[O-])c1,43%,7%,2%,86% (active),inactive,inactive,inactive,inactive
c1ccc2cc3c(Nc4ccc(N5CCCCC5)cc4)ccnc3cc2c1,36%,21%,-4%,100% (active),inactive,inactive,inactive,inactive
COc1ccc(C2CC(=O)C3=C(C2)NC(C)=C(C(=O)OC(C)C)C3c2cccc(O)c2)cc1OC (stereo not drawn),85% (active),-2%,-4%,100% (active),inactive,inactive,inactive,inactive
CCCOc1ccc(-c2nonc2NC(=O)c2ccccc2OC)cc1OCCC,82% (active),23%,-1%,98% (active),inactive,inactive,inactive,inactive
CC(=NNC(=S)NC(c1ccccc1)c1ccccc1)c1ccccn1,97% (active),45%,-2%,98% (active),inactive,inactive,inactive,inactive
NC(=O)c1ccsc1NC(=O)CNC(c1ccccc1)c1ccccc1,37%,8%,3%,88% (active),inactive,inactive,inactive,inactive
O=S(=O)(Nc1cccc(CCN2CCC(N3CCCCC3)CC2)c1)c1ccc2c(c1)OCCO2,5%,8%,-1%,91% (active),inactive,inactive,inactive,inactive
COc1cccc(CCc2c(CCNCCCCCCNCCc3ccccc3)ccc(OC)c2OC)c1,69% (active),100% (active),6%,100% (active),inactive,inactive,inactive,inactive
FC(F)(F)c1ccc(-c2cncc(-c3ccc(C(F)(F)F)cc3)n2)cc1,97% (active),9%,-7%,98% (active),inactive,inactive,inactive,inactive
COc1ccc(-c2cccc(NC(=O)c3ccc(Cl)cc3)c2)cc1CN1CCCN(C)CC1,95% (active),29%,-8%,101% (active),inactive,inactive,inactive,inactive
CCN(CC)CCNc1ccc(Nc2ccnc3cc4ccccc4cc23)cc1,99% (active),36%,-8%,102% (active),inactive,inactive,inactive,inactive
COc1cccc2cc(C(=O)N[C@@H](CC(C)C)C(=O)N[C@H](/C=N/N(C)C(=O)OC(C)(C)C)Cc3ccccc3)oc12,89% (active),5%,-3%,99% (active),inactive,inactive,inactive,inactive
Cc1cccc2[nH]c(-c3ccc(-c4cccc(NC(=O)NCc5ccc(F)cc5)c4)cc3)nc12,100% (active),82% (active),-1%,101% (active),inactive,inactive,inactive,inactive
CN(CCN(C)CC(O)c1ccc(Cl)c(Cl)c1)CC(O)c1ccc(Cl)c(Cl)c1 (stereo not drawn),73% (active),22%,-2%,91% (active),inactive,inactive,inactive,inactive
O=C(Nc1ccc(OC2CCN(Cc3ccc(F)cc3)C2)c(Cl)c1)c1ccc(F)cc1 (stereo not drawn),94% (active),10%,-3%,96% (active),inactive,inactive,inactive,inactive
CCOC(=O)c1ccc(N=C2SC(=Cc3cc(Br)ccc3O)C(=O)N2C)cc1,96% (active),-3%,-2%,99% (active),inactive,inactive,inactive,inactive
Cc1cccc2[nH]c(-c3ccc(-c4ccc(NC(=O)C(C)CN5CCN(C)CC5)cc4)s3)nc12 (stereo not drawn),99% (active),17%,-2%,101% (active),inactive,inactive,inactive,inactive
CCOC(=O)c1ccc(OCCCCCCOc2ccc(Br)cc2)cc1,-2%,12%,-4%,98% (active),inactive,inactive,inactive,inactive
CC(C)c1ccc(NC(=O)N2CCc3ccc(OCCN(C(C)C)C(C)C)cc32)c(Br)c1,5%,6%,2%,86% (active),inactive,inactive,inactive,inactive
Clc1ccc(CNCCCCCCNCc2ccc(Cl)cc2)cc1,28%,53% (active),1%,96% (active),inactive,inactive,inactive,inactive

SMILES,growth inhibition [1],inhibition [2],inhibition [3],growth inhibition [4],outcome [5],outcome [6],outcome [7],outcome [8]
O=C(/C=C/c1ccc(Cl)c(Cl)c1)NCCCN1CCC(c2c[nH]c3ccccc23)CC1,5%,48%,-4%,90% (active),inactive,inactive,inactive,inactive
NCc1ccc(-c2ccccc2CNC2CCN(Cc3ccccc3)CC2)cc1,3%,20%,-2%,94% (active),inactive,inactive,inactive,inactive
CS(=O)(=O)c1ccc(CNCc2ccc(-c3ccc(-c4nc5ccc(C(F)(F)F)cc5[nH]4)cc3)cc2)cc1,82% (active),26%,3%,101% (active),inactive,inactive,inactive,inactive
CN1CCC(Oc2ccc(CN3CC[C@H](NC(=O)c4ccc(F)c(F)c4)C3)c3ccccc23)C1 (stereo partly drawn),27%,20%,2%,91% (active),inactive,inactive,inactive,inactive
COc1ccc(OC)c(NC(=O)C2c3ccccc3C(=O)N(CC(C)C)C2c2cccs2)c1 (stereo not drawn),66% (active),9%,-5%,100% (active),inactive,inactive,inactive,inactive
COc1nc2c(CCN3CCC(NCc4ccc5c(n4)NC(=O)CO5)CC3)c(Cl)cnc2cc1F,40%,17%,-9%,99% (active),inactive,inactive,inactive,inactive
Cc1nc(-c2cccc3c(NC(=O)N4CCc5cc6nccc(N7CCN(C)CC7)c6cc54)cccc23)no1,97% (active),45%,2%,100% (active),inactive,inactive,inactive,inactive
COc1cccc(C2CCN(CCN3CCC(CNC(=O)c4ccc(-c5ccc(C(F)(F)F)cc5)cc4)CC3)CC2)c1,42%,41%,-2%,100% (active),inactive,inactive,inactive,inactive
CCn1c(C)c(C)c2cc(C(=O)Nc3ccon3)ccc21,93% (active),3%,-3%,95% (active),inactive,inactive,inactive,inactive
CN(C(=O)Nc1ccc(C(F)(F)F)cc1)C1CCN(CCCCCNC(=O)/C=C/c2ccc(Cl)c(Cl)c2)CC1,38%,57% (active),-3%,101% (active),inactive,inactive,inactive,inactive
CN1CCC(Oc2ccc(Nc3nccc(NCC(O)c4ccccc4)n3)cc2Cl)CC1 (stereo not drawn),99% (active),46%,0%,102% (active),inactive,inactive,inactive,inactive
COc1ccc(NC(=O)/C=C/c2ccccc2Cl)cc1OCCN1CCC(c2nc3ccccc3[nH]2)CC1,16%,35%,-6%,92% (active),inactive,inactive,inactive,inactive
COc1cccc(C(=O)Nc2nc3c(s2)CCN(Cc2ccccc2N2CCNCC2)CC3)c1,11%,7%,-6%,89% (active),inactive,inactive,inactive,inactive
c1cncc(-c2cc(N3CCc4ccccc4C3)nc(-c3ccncc3)n2)c1,100% (active),56% (active),-5%,100% (active),inactive,inactive,inactive,inactive
CCCCOc1cc(CNCCCCCCNCc2cc(OCCCC)cc3ccccc23)c2ccccc2c1,92% (active),99% (active),-5%,101% (active),inactive,inactive,inactive,inactive
CON=Cc1ccn(-c2ccc(O)c3c2C[C@H]2C[C@H]4[C@H](N(C)C)C(=O)C(C(N)=O)=C(O)[C@@]4(O)C(=O)C2=C3O)c1,70% (active),3%,-1%,96% (active),inactive,inactive,inactive,inactive
O=C(/C=C/c1ccc(-c2nc3ccc(Cl)cc3[nH]2)cc1)NCc1cccc(F)c1,68% (active),1%,2%,99% (active),inactive,inactive,inactive,inactive
CCOCn1c(-c2ccccc2)cc2c3c(N)nc(N)nc3ccc21,66% (active),62% (active),-4%,91% (active),inactive,inactive,inactive,inactive
Cc1sc2ncnc(Sc3nc4ccccc4[nH]3)c2c1C,100% (active),14%,1%,99% (active),inactive,inactive,inactive,inactive
COc1ccc2nccc([C@H](O)CN3CCC(NCc4nc5c(F)cccc5[nH]4)CC3)c2c1,0%,0%,-1%,98% (active),inactive,inactive,inactive,inactive
